This note sets out measurements from PubChem BioAssay (NCI).

Structures are written as SMILES. The panel holds about 83,000 compounds, 20% with a hit somewhere; the sample as a whole holds those more often.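 Testing used 96-well plates and a 48-hour single-concentration exposure. Example: -40 means 40% of the starting cells died.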 Activity calls are given as the source filed them.

The subject of the assay is PC-3 prostate. Briefly: NCI-60 one-dose screen, 48 h (100 = growth as untreated, 0 = no growth, -100 = all killed). The settings on record: 10 µM unless noted. On the procedure:
Growth inhibition of the PC-3 human tumor cell line is measured as a screen for anti-cancer activity. Cells are grown in 96 well plates and exposed to the test compound for 48 hours. Compounds are tested at a single concentration, which is 10^-5 M for most compounds. The reported endpoint is percent growth (GI% or GIPRCNT), where numbers from 0 - 100% represent growth inhibition, and numbers from -100% - 0 represent cell death. For example, a value of 40 represents 60% growth inhibition. A value of 0 means no net growth occurred over the course of the experiment. A value of -40 indicates 40% of cells at the beginning of the experiment died by the end of the experiment. A value of -100 means all cells are dead at the end of the experiment.
NCI-60 Human Tumor Cell Lines Screen was performed using the standard one-dose NCI protocol, which is described in more detail at https://dtp.cancer.gov/discovery_development/nci-60/default.htm.
Compounds with GIPRCNT values below 10 were considered active. Activity score was based on GIPRCNT using the following formula: […]
Score is 0 for GIPRCNT values of 100 or above, 50 for GIPRCNT values of 0, and 100 for GIPRCNT values of -100.
Turning to `CCC(C)(C)c1ccc(OCCCCCCN2CCN(c3ccc(C)c(Cl)c3)CC2)cc1`, the growth is 78.1% (inactive).

With `CC(=O)N1CCN(CCNC(=O)n2cc(-c3ccncc3)c(-c3ccc(O)c(Cl)c3)n2)CC1`, the growth is 171% (inactive). Turning to `CCC1(CC)C(OC)NC(Br)=C(C#N)C1(C#N)C(N)=O` (stereo not given), the growth is 107% (inactive).

Turning to `COc1cc2c(/C=C3\C(=O)Nc4ccc(Br)cc43)c(Cl)n(C)c2cc1C`, the growth was 11.8% (inactive). As to `COCC(=O)NNc1[nH]c(-c2ccc(OC)cc2)cc1C#N`, the growth was 97% (inactive).

As for `CCN(CCO)CCNc1ccc(C)c2sc3cc(OC)ccc3c(=O)c12`, the growth was 71.2% (inactive). With `CCCNC(=O)Oc1ccc(/C(=C(/C)Cc2ccc(OC)cc2)c2ccc(OCCN3CCCCC3)cc2)cc1` the figure was 77% (inactive); with `C=CCNC(=S)NNc1ccc([N+](=O)[O-])cn1`, 100% (inactive). With `Cc1ncc(C(=O)Nc2ccc(CN3CCN(C)CC3)c(C(F)(F)F)c2)cc1C#Cc1c(N)ncc2ccccc12` the figure was -76.7% (active). In the case of `COc1ccc(OC)c(Cn2cc3c(c2-c2ccccc2)CCc2cnoc2-3)c1`, the growth was 41.1% (inactive). With `O=[N+]([O-])c1ccc(-c2ncc(-c3ccc(O)cc3O)[nH]2)cc1` the figure was 98% (inactive); with `N=C(N)c1ccc(-c2ccc(-c3ccc(Cl)cc3)s2)s1`, -91% (active). Next, `Cn1cnc2nc[nH]c2c1=S`: 86.4% (inactive); `C[C@]12C=CC(=O)C=C1[C@@H](F)C[C@@H]1[C@@H]2[C@@H](O)C[C@@]2(C)[C@H]1CC[C@]2(O)C(=O)CO`: 97.1% (inactive). With `CCCCCCCCCC(C)NC(=O)CCl` (stereo not given) the figure was 94.5% (inactive); with `COc1ccc(C2=NN(C(=O)c3cc(-c4ccc(C)cc4)nc4ccccc34)C(c3cc(-c4ccccc4)nn3-c3ccccc3)C2)cc1` (stereo not given), 74.7% (inactive). Turning to `COc1ccc(Cn2cc3c(c2-c2ccc(O)cc2)CCc2cnoc2-3)cc1`, the growth is 27% (inactive). On to `c1ccc(-c2cn3ccnc3c(-c3ccc4ncn(C5CCCCC5)c4c3)n2)cc1`, for which the growth is 7.96% (active). For `O=C(O)c1ccc(Br)nc1`, the growth was 97.3% (inactive). Next, `CC1(C)CC(=O)C2=C(C1)Oc1nc(N)c(C#N)c(N)c1C2c1ccc(F)cc1` (stereo not given): 113% (inactive). For `COC1=CC(c2ccc[nH]2)=N/C1=C\c1[nH]c(C)c(C(=O)CCCCC(=O)NC(C)(C)C)c1C`, the growth is -31.3% (active).

On to `COc1cc2ncnc(Nc3ccc4c(cnn4C(=O)Nc4ccccc4)c3)c2cc1OC`, for which the growth was 98.9% (inactive). Take `Clc1ccc(N/N=C/c2ccccn2)nc1`: the growth is 39.3% (inactive). As to `Nc1cc2c(cc1Br)[nH]c(=O)c1ccccc12`, the growth was 42.9% (inactive).

On to `COc1ccccc1CNCCCN1C(=O)c2ccc3c4c(ccc(c24)C1=O)C(=O)N(CCCNCc1ccccc1OC)C3=O`, for which the growth was -59.9% (active). With `CC(=O)Nc1ccc(S(=O)(=O)Cl)cc1` the figure was 99.8% (inactive); with `CCOC(=O)c1c(C)oc2ncnc(Nc3ccc(NC(=O)Nc4cccc(Cl)c4)cc3)c12`, 41.2% (inactive); with `COc1ccc2c(c1)/C(=C1/S/C(=N/c3nnc(C)s3)NC1=O)C(=O)N2Cc1ccc(Br)cc1`, 21.9% (inactive). On to `CCOC(=O)C(C)C(C)(O)c1ccccc1` (stereo not given), for which the growth was 99.9% (inactive). Consider `CCC(CCCN1C(=O)c2ccccc2C1=O)Nc1cc(OC)cc2cccnc12` (stereo not given), for which the growth is 86.9% (inactive). With `CC(C)(CNC1CCCCC1)OC(=O)c1ccccc1` the figure was 91.6% (inactive). Next, `COC(=O)c1ccc2[nH]c(O)c(C(=Nc3ccc(N(C)C(=O)CN4CCN(C)CC4)cc3)c3cccc(OC)c3)c2c1`: 20.3% (inactive); `CCOC(=O)NC1=NCC(C)(C)S1`: 93.6% (inactive). Regarding `CC(O)C(N)=O` (stereo not given), the growth was 92.6% (inactive). With `COc1cc(-c2nn(-c3ccc(NC(=O)Nc4cc(C(F)(F)F)cc(C(F)(F)F)c4)cc3)cc2-c2ccncc2)ccc1Cl` the figure was 10.6% (inactive); with `CCCCCCCCCCCCOC(=O)/C=C\C(=O)NC(N)=O`, 71.6% (inactive).

Regarding `CCC(C)[C@H](NC(=O)Nc1cc(C(F)(F)F)cc(C(F)(F)F)c1)C(=O)N[C@@H](Cc1cn(C)cn1)C(=O)OC` (stereo not given in full), the growth is -93.7% [100 µM] (active). For `CCCC(CCC)Oc1ccc(CCCC2=C(O)c3ccccc3C(=O)C2=O)cc1`, the growth was 27.7% (inactive). Next, `NCCCOc1cc(Cl)ccc1NC(=O)c1cc2ccccc2cc1OCCCN`: -76.3% (active).

As for `Nc1cc(N)c2nc(NCCc3ccc(Cl)c(Cl)c3)cnc2c1`, the growth is 43.9% (inactive).
